In PubChem BioAssay one finds composite z-score and z-score data, which are given here for 6 molecules.

Assay [1] has as its system Plasmodium falciparum Sir2 (PF13_0152, Sir2A). The experiment in a line: Plasmodium falciparum Sir2A binding compounds – biochemical, small-molecule microarray, 635 nm fluorescence, primary screen (AID 1098).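 Note: score merges spot fluorescence intensity with its signal-to-noise ratio.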 As to conditions: fluorescence 635 nm, higher = more signal.
Assay [2] is described as follows: probe aDKK1 binding to arrayed compounds – biochemical, biotinylated probe, 635/667 nm fluorescence, primary screen (AID 1099).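 Note: score merges 667nm spot fluorescence with signal to noise across triplicate slides.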 As to conditions: small-molecule microarray, higher = more signal.
The nature of assay [3]: probe aCHRDL2 binding to arrayed compounds – biochemical, biotinylated probe, 635/667 nm fluorescence, primary screen (AID 1100). As to conditions: small-molecule microarray, higher = more signal.
A short description of assay [4]: change in splice reporter luminescence, either direction, cell-based, HEK293, spliceosome inhibition project, primary screen (AID 1101).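 Note: HEK293 cells carrying a splicing-competent luciferase reporter gene; test concentration not given here.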 As to conditions: HEK293 splicing luciferase reporter, 24 h, higher = more signal, called active from +8 up or from −8 down. On the technique in general: Reporter assays use an easily measured gene product as a stand-in for the process of interest.

Assay [5] concerns the target Fibroblast growth factor 10 (Homo sapiens) (UniProt O15520). The experiment in a line: compounds binding fibroblast growth factor 10 – biochemical, small-molecule microarray, 635 nm fluorescence, primary screen (AID 1102). As to conditions: FGF10 binding, fluorescence 635 nm, higher = more signal.
Assay [6] has as its system glycogen synthase kinase-3 (GSK3A per assay name; protocol says GSK3B). Description: compounds binding glycogen synthase kinase-3 – biochemical, small-molecule microarray, 635 nm fluorescence, GSK3A, primary screen (AID 1103). Note: the record names both GSK3A and GSK3B. As to conditions: fluorescence 635 nm, higher = more signal.
Assay [7] has as its target Epidermal growth factor receptor (Homo sapiens) (UniProt P00533). The experiment in a line: compounds binding epidermal growth factor receptor – biochemical, small-molecule microarray, 635 nm fluorescence, primary screen (AID 1104).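 Note: score merges 667 nm emission intensity with spot signal to noise over triplicate slides.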 As to conditions: EGFR binding, higher = more signal.
In assay [8] the target is Follistatin-related protein 3 (Homo sapiens) (UniProt O95633). The experiment in a line: compounds binding follistatin-related protein 3 – biochemical, small-molecule microarray, 635 nm fluorescence, primary screen (AID 1105).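 Note: score merges emission near 667 nm and signal to noise per printed spot across three slides.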 As to conditions: FSTL3 binding, higher = more signal.
Sequence of Follistatin-related protein 3 (Homo sapiens) (O95633 whole entry, looked up): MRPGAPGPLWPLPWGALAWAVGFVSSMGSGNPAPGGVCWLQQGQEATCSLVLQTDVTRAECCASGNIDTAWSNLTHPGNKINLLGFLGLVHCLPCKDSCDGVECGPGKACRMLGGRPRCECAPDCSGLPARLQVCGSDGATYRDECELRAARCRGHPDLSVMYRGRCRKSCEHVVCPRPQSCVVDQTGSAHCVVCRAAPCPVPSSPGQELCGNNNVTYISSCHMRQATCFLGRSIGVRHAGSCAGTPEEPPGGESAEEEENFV
Assay [9] has as its target Dickkopf-related protein 1 (Homo sapiens) (UniProt O94907). The experiment in a line: small molecules binding DKK1 protein – biochemical, small-molecule microarray, 635 nm fluorescence scan, primary screen (AID 1106).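 Note: score merges emission near 667 nm with signal to noise over three replicate slides.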 As to conditions: higher = more signal.
For assay [10], the system named is Inhibin beta A chain (activin A). Description: small molecules binding activin A – biochemical, small-molecule microarray, 635 nm fluorescence scan, primary screen (AID 1107).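 Note: mouse activin A protein probed at 4.33 µg/mL on printed slides; score merges bound-protein fluorescence near 667 nm with spot signal-to-noise.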 As to conditions: INHBA, higher = more signal.
Assay [11] relates to Human papillomavirus type 1a protein E7 (residues 44-93). Description: small molecules binding HPV E7 44-93 – biochemical, small-molecule microarray, residues 44-93, 635 nm fluorescence, primary screen (AID 1108).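 Note: E7 fragment applied at 1 µg/mL in TBST for 1 h at 4 C; score combines spot fluorescence with its signal to noise ratio.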 As to conditions: fluorescence 635 nm, higher = more signal.
A short description of assay [12]: hepatitis C replication reporter changes, two-sided – Huh7 cells, luciferase reporter, HCV replication inhibitor project, primary screen (AID 1109).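 Note: huh7 hepatoma cells harbouring a luciferase neomycin HCV replicon reporter; luciferase luminescence as measure of HCV replicon replication; test concentration not given here.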 As to conditions: Huh7 HCV replicon luciferase reporter, 48 h; higher = more signal.
The target of assay [13] is Left-right determination factor 2 (Homo sapiens) (UniProt O00292). The experiment in a line: small molecules binding LEFTY2 protein – biochemical, small-molecule microarray, 635 nm fluorescence scan, primary screen (AID 1110). As to conditions: higher = more signal.
Sequence of Left-right determination factor 2 (Homo sapiens) (O00292 whole entry, looked up): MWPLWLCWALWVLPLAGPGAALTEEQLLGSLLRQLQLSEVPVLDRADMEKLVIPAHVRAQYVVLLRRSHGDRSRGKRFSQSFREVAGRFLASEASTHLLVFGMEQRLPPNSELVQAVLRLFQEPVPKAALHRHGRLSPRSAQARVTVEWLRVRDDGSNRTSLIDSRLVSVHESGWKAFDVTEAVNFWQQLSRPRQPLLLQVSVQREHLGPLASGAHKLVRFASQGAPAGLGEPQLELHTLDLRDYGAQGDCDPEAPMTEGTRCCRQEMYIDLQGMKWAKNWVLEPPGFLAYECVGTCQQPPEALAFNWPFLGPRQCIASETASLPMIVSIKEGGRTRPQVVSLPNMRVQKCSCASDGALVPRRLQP
The target of assay [14] is Calmodulin-1 (Homo sapiens) (UniProt P0DP23). The experiment in a line: small molecules binding calmodulin-1 with EGTA – biochemical, small-molecule microarray, Cy5-labelled CALM1, profiling panel (AID 1111).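 Note: labelled calmodulin applied in Tris saline Tween buffer holding calcium plus EGTA and DTT.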 As to conditions: Cy5-CALM1 binding fluorescence, higher = more signal.
For assay [15] the target is unchanged. The experiment in a line: small molecules binding Ca-loaded calmodulin-1 – biochemical, small-molecule microarray, Cy5-labelled CALM1, plus calcium, artefact control for SMM control-protein annotation, profiling panel (AID 1112).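 Note: score merges spot fluorescence with signal to noise from triplicate slides.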 As to conditions: Cy5-CALM1 binding fluorescence, higher = more signal.
The nature of assay [16]: probe aWnt5a binding to arrayed compounds – biochemical, biotinylated probe, 635/667 nm fluorescence, primary screen (AID 1113).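 Note: score merges 667 nm fluorescence intensity with signal-to-noise per printed feature.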 As to conditions: small-molecule microarray, higher = more signal.
A short description of assay [17]: probe aShh binding to arrayed compounds – biochemical, biotinylated probe, 635/667 nm fluorescence, primary screen (AID 1114).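 Note: probe is biotin-labelled aShh protein from a stem cell growth factor screen; measures binding of labelled protein to compounds printed on the slide; score merges feature fluorescence at 667 nm with signal-to-noise.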 As to conditions: small-molecule microarray, higher = more signal.
Assay [18] can be described thus: probe aNog binding to arrayed compounds – biochemical, biotinylated probe, 635/667 nm fluorescence, primary screen (AID 1115).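 Note: probe is biotinylated aNog protein used at 0.15 µg/mL for 1 h at 4 C; z-score combines 667 nm fluorescence of each spot with its signal to noise.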 As to conditions: small-molecule microarray, higher = more signal.
The target of assay [19] is Torsin-1A-interacting protein 1 (Homo sapiens) (UniProt Q5JTV8). The experiment in a line: compound microarray binding of lysate hLAP1 – cell lysate, small-molecule microarray, COS7 lysate, 635/667 nm fluorescence, primary screen (AID 1116). As to conditions: 635 nm fluorescence, higher = more signal.
Sequence of Torsin-1A-interacting protein 1 (Homo sapiens) (Q5JTV8 whole entry, looked up): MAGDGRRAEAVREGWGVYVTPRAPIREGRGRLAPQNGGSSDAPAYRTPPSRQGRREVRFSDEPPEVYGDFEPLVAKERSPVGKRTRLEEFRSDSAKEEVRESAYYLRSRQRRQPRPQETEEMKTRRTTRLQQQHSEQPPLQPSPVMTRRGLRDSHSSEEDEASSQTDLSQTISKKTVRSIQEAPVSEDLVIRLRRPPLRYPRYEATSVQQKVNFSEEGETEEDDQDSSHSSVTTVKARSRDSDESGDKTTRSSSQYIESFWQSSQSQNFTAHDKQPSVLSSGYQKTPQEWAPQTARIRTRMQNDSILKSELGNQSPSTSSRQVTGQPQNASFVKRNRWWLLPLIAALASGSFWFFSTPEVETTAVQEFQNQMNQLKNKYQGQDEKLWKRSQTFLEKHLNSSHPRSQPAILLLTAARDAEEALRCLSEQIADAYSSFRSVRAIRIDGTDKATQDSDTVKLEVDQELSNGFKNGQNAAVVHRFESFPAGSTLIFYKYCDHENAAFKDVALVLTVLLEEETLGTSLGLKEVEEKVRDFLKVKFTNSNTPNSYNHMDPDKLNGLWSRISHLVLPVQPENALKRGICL
Assay [20] deals with Alpha-bungarotoxin (Bungarus multicinctus) (UniProt P60615). The experiment in a line: compounds binding labelled alpha-BTX control protein – biochemical, small-molecule microarray, Alexa647 label, 635/667 nm fluorescence, artefact control for SMM control protein annotation, profiling panel (AID 1117). As to conditions: alpha-BTX-A647 binding fluorescence, higher = more signal.
Sequence of Alpha-bungarotoxin (Bungarus multicinctus) (P60615 whole entry, looked up): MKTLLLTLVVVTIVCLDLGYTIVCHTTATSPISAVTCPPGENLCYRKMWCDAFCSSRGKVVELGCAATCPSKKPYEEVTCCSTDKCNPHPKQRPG

Calls of active or inactive are those of the source.

Sequence of Fibroblast growth factor 10 (Homo sapiens) (O15520 whole entry, looked up): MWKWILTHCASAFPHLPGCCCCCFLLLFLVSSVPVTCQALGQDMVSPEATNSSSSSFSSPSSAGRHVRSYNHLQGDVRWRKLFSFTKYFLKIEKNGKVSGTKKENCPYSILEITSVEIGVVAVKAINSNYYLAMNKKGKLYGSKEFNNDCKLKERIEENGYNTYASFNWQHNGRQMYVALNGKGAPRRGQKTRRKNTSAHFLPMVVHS
Sequence of Dickkopf-related protein 1 (Homo sapiens) (O94907 whole entry, looked up): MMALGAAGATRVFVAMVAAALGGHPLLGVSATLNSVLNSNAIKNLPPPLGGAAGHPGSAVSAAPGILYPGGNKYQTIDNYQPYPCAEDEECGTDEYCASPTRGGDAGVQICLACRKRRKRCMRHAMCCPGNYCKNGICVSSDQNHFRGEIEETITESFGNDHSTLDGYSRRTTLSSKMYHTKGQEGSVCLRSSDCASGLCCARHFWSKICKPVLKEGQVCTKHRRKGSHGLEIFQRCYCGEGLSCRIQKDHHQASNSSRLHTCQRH
Sequence of Epidermal growth factor receptor (Homo sapiens) (P00533 whole entry, looked up): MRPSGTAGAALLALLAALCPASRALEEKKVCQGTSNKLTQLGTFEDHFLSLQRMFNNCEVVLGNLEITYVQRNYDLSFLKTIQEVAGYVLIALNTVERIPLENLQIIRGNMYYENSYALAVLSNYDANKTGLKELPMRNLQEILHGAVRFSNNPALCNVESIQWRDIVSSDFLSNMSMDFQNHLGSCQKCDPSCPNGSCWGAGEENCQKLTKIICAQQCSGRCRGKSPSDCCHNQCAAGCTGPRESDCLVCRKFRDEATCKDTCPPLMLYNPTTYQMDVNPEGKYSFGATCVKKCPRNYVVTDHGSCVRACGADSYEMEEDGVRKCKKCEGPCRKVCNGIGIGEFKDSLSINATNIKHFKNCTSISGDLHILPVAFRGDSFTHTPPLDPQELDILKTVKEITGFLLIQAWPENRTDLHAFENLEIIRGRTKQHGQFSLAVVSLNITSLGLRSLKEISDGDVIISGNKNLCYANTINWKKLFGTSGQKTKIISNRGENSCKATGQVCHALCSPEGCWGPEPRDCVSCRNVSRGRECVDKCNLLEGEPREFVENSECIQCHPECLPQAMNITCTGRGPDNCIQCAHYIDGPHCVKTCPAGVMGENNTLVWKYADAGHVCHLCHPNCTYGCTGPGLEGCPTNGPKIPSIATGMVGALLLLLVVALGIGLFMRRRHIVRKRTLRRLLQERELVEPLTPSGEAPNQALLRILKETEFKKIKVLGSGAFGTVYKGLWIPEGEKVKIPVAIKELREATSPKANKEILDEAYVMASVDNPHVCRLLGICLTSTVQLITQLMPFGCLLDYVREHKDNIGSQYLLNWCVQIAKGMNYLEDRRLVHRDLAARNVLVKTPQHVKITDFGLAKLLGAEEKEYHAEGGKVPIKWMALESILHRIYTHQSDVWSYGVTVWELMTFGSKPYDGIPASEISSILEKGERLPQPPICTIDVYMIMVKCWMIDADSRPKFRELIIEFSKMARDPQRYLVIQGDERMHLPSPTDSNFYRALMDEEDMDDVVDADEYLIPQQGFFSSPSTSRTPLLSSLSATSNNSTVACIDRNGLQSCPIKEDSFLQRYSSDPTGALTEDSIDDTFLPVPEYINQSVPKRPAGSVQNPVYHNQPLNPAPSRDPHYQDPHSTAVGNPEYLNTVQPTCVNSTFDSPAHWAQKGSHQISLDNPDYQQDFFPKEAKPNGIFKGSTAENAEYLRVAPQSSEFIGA

Consider `[N-]=[N+]=NCc1ccccc1[C@@H]1OC(c2ccc(OCCCO)cc2)=N[C@]1(Cc1ccccc1)C(=O)N1CCOCC1`, for which the composite z-score turned out to be 1.57 in [1]; 1.2 in assay [2]; 0.798 in [3]; 1 in [5]; 1.29 in [6]; 0.0588 in assay [7]. Further, the composite z-score in [8] was found to be 0.589; in assay [9] it was 0.315; in [10], 0.182; in [11], 0.0452; in [13], 0.343; in assay [14] it was 1.93. Also, the composite z-score in [15] worked out at 1.05; in assay [16], 0.141; in assay [17], 0.26; in [18] it was 1.9; in [19] it was 3.31; in assay [20], 1.62. Also, the z-score in [4] was -0.962 (inactive); in assay [12] it was -2.03.
Turning to `O=C1NC(=O)C2C1C=CC(C(O)Cc1ccccc1)N2Nc1ccccn1` (stereo not given), the composite z-score in [1] is 0.0468; in [2], 0.133; in assay [3], -0.321; in [5], 0.156; in assay [6] it was 0.0157; in assay [7], 0.377. Further, the composite z-score in [8] came out at 0.233; in [9], 0.0833; in [10] it was 0.97; in [11], 0.555; in [13], 0.185; in assay [14] it was 0.0084. The composite z-score is -0.541 in assay [15]; 0.0328 in assay [16]; -0.0793 in [17]; 0.342 in [18]; 0.818 in assay [19]; 1.34 in assay [20]. Further, the z-score in assay [4] was -0.818 (inactive); in [12], -0.377.
For `O=C1C[C@@H](O)[C@@H](O)[C@@H]2[C@@H]3C(=O)N(C4CCCCC4)C(=O)[C@@H]3CC[C@H]12`, the composite z-score is 0.523 in assay [1]; -0.376 in assay [2]; -0.711 in assay [3]; 0.438 in assay [5]; 0.919 in assay [6]; 0.634 in assay [7]. Besides, the composite z-score in [8] is 0.553; in assay [9], 0.718; in assay [10], -0.294; in assay [11], 0.717; in [13] it was 0.456; in assay [14], -0.0292. Moreover, the composite z-score is -0.57 in [15]; -0.114 in [16]; -0.309 in [17]; 0.0051 in assay [18]; 0.473 in assay [19]; -0.0214 in [20]. Moreover, the z-score in assay [4] was 0.804 (inactive); in [12], -0.0951.
`C[C@H]1CC[C@@H](C(=O)O)N[C@@H]1c1ccc(C#CCN(C)C)cc1`: the composite z-score was 0.785 in assay [1]; -0.275 in assay [2]; -0.337 in [3]; 0.425 in assay [5]; 0.429 in [6]; 0.44 in assay [7]. For the same molecule, the composite z-score in [8] is 0.481; in assay [9], 0.33; in assay [10], 0.222; in [11], -1.64; in [13], 0.793; in [14], -0.263. For the same molecule, the composite z-score in [15] was -0.51; in assay [16], -0.152; in assay [17] it was 0.148; in assay [18], -0.126; in [19], 0.109; in assay [20] it was 0.783. The figures for the z-score in assay [4] and in assay [12] were -0.248 (inactive) and 0.848, respectively.
In the case of `CC1(C)OCC(C(O)C2=CCCCC2=O)CO1` (stereo not given), the composite z-score in [1] was 1.04; in assay [2], -0.137; in [3], -0.704; in [5] it was 0.694; in [6], 0.999; in assay [7] it was 0.625. In addition, the composite z-score worked out at 0.859 in assay [8]; 0.717 in assay [9]; 1.6 in [10]; 0.198 in [11]; 1.07 in assay [13]; 0.465 in [14]. The composite z-score was -0.927 in assay [15]; 0.0244 in assay [16]; -0.276 in assay [17]; -0.158 in assay [18]; 0.5 in assay [19]; 1.16 in assay [20]. In addition, the z-score is 0.733 (inactive) in assay [4] and -0.751 in [12].
Take `CCc1cc2c(nc1CC)CCN(CCC(C)=NO[C@@H](C)c1cc(-c3c(C)cc(C)cc3C)no1)C2`: the composite z-score in assay [1] was 0.856; in assay [2] it was -0.227; in assay [3] it was -0.286; in assay [5], -0.328; in [6] it was -0.562; in [7], -0.408. In addition, the composite z-score is -0.473 in assay [8]; -0.107 in assay [9]; 0.711 in assay [10]; 0.0525 in assay [11]; -0.368 in assay [13]; 0.0642 in assay [14]. Further, the composite z-score in assay [15] was -0.363; in [16] it was -0.195; in assay [17] it was -0.0709; in [18] it was 0.0014; in assay [19], 0.0675; in assay [20] it was 0.297. Moreover, the figures for the z-score in assay [4] and in [12] were -0.596 (inactive) and -1.87, respectively.
